Experimental findings from PubChem BioAssay AID488862 (Broad Institute, 2010) are described below.

In all, about 340,000 compounds went through this assay and about 1,200 (0.35%) were called active. For the sample, actives were picked, then their nearest neighbours and some compounds at random. Unmarked numbers belong to inactive results. Cut-off read from the data, not from the text of the source: active = inhibition above about 52%; inactive = the rest.

This assay can be described thus: suppresses PrP 5' UTR mRNA reporter expression (AID 488862). Note: 0 = median of the neutral control wells. The settings on record: cell-based PrP 5' UTR mRNA reporter, plate reader; stronger effect = higher value; concentration not given here.
As usually defined, the inhibition is the drop in the measured response relative to a control, in per cent. `CCOC(=O)C1=C(N)N(c2ccc(C)cc2)C2=C(C(=O)CCC2)C1c1cccs1` (configuration not stated): the inhibition was -23.6%. With `C/C(=N/NC(=O)CN1CCN(S(=O)(=O)c2ccc(Br)cc2)CC1)c1ccncc1` the figure was -9.51%; with `CC(C)(C)c1ccc(Oc2ccc(N)cc2)cc1`, 64.6% (active); with `CC1(C)O[C@@H]2[C@H](O1)[C@@H](COS(=O)(=O)O)O[C@H]2n1cnc2c(=O)[nH]cnc21`, -8.78%. With `O=C(C1=C[C@H](c2coc3ccccc3c2=O)C[C@H](OCc2ccc(CO)cc2)O1)N1CCOCC1` the figure was -9.97%; with `O=C1Nc2cc(C(=O)N3CCN(c4ccc(F)cc4)CC3)ccc2NC1CSCc1cccc(F)c1` (configuration not stated), -17.6%. With `O=C(CN1C(=O)c2ccccc2S1(=O)=O)N1CCc2ccccc21`, the inhibition was 62.6% (active). With `COc1ccc(NC(=O)CN(C)C(=O)c2ccc(NC3CC3)c([N+](=O)[O-])c2)cc1` the figure was -13.7%; with `COc1ccc(C(=O)C2CCCN(C(=O)c3cnsn3)C2)c(C)c1` (configuration not stated), -10.1%. With `CC(C)(C)c1ccc(/C=C2\SC(=O)N=C2N)cc1` the figure was 36.2%; with `COc1ccc(OC)c(-c2csc(-c3cccs3)n2)c1`, 4.49%. With `O=C(CSc1ncnc2sccc12)N1CCN(C(=O)c2cccs2)CC1` the figure was 87.3% (active); with `COc1ccccc1CNS(=O)(=O)c1ccc(C)cc1`, -15.1%.

Consider `Cc1cc(NC(=O)Nc2ccc(Cl)cc2)n(-c2ccccc2)n1`, for which the inhibition is -39.6%.

Take `CCOc1ccc(Br)cc1S(=O)(=O)Nc1ccc(S(=O)(=O)Nc2cc(C)on2)cc1`: the inhibition was -17.7%.

As to `CC(C)CN1CC(C)C(=O)N(c2ccccc2)C1=S` (configuration not stated), the inhibition is -12.4%. With `OCCC1CN(Cc2ccc3nsnc3c2)CCN1C1CCCC1` (configuration not stated) the figure was -10%.

In the case of `COc1cccc2c1C(=O)c1c(O)c3c(c(O)c1C2=O)CC(O)(C(C)=NNC(=O)c1ccc(Cl)c(Cl)c1)CC3OC1CC(N)C(O)C(C)O1` (configuration not stated), the inhibition is 81% (active). With `COc1cccc(NC(=O)N2CCCC2C(=O)NC2CCCCC2)c1` (configuration not stated) the figure was -31.7%; with `CC1(C)C[C@H]2C3=CCC4[C@@]5(C)CC[C@H](O)[C@](C)(CO)C5CC[C@@]4(C)[C@]3(C)C[C@@H](O)[C@@]2(CO)[C@@H](O)[C@@H]1O` (some centres not stated), -7.8%. On to `COc1cccc(-n2c(=S)[nH]c3c(oc4ccccc43)c2=O)c1`, for which the inhibition is -5.49%. For `CSc1nc(N(C)NC(=O)c2cccc(C)c2)c2ccccc2n1`, the inhibition was 30.9%. With `O=C(Nc1ccc(Br)cn1)C1CCN(S(=O)(=O)c2cccs2)CC1` the figure was -7.76%; with `Cc1cc(NC(=O)/C=C/C(=O)N(CC(=O)NC2CCCC2)c2ccc(F)cc2)no1`, 53.2% (active). With `Nc1nc(SCC(=O)NCCN2CCOCC2)nc2sc3c(c12)CCC3` the figure was -29.6%. In the case of `O=C(Nc1ccc2c(c1)OCCO2)c1ccoc1`, the inhibition is -45.1%. `C/C(=N\NC(=O)c1ccc2ccccc2c1)c1cccnc1`: the inhibition was -12.7%. With `COc1cc2c(cc1OC)CN(C(=O)c1cc(=O)c3ccccc3o1)CC2` the figure was -36.4%. With `O=C(C(=O)N1CCc2ccccc2C1)c1c[nH]c2ccccc12` the figure was -13.2%; with `CCOc1cc(NS(=O)(=O)c2ccc(OC)cc2)c(OCC)cc1NC(C)=O`, 64.1% (active). With `O=C1OCC2=C1C(c1ccc(Cl)cc1)c1cc3c(cc1O2)OCO3` (configuration not stated), the inhibition is 16.1%. With `Cc1ccc(-c2cn3cc(C)ccc3n2)cc1` the figure was 85.2% (active); with `CCOc1cc(NC(=O)CCl)c(OCC)cc1NC(C)=O`, -34.2%; with `Cc1cccc(OCC(=O)NCC(=O)N/N=C/c2ccc(N(C)C)cc2)c1`, -13.2%. As for `COc1ccc(CCNS(=O)(=O)c2ccc(Cl)s2)cc1OC`, the inhibition is 6.31%.

As to `O=S(=O)(c1ccc(Br)cc1)c1nc(-c2ccccc2)oc1N1CCOCC1`, the inhibition was -6.56%. Regarding `COc1ccc(OC)c(NC(=O)c2sc3nc(C)cc(C)c3c2N)c1`, the inhibition is -9.33%.

Regarding `CN(C)CCN(C(=O)C1CCCCC1)c1nc2cc3c(cc2s1)OCO3`, the inhibition is -8.29%. With `O=S(=O)(Nc1ccc2nc(N3CCOCC3)sc2c1)c1ccccc1` the figure was -104%; with `CCn1c(SCC(=O)NC2CC2)nnc1-c1ccccc1OC`, 3.39%; with `c1c2c(cc3sc(N4CCCCC4)nc13)OCCO2`, 76.1% (active). With `Cc1cc(NC(=O)CCC(=O)N(CC(=O)NC2CCCC2)c2ccc(F)cc2)no1` the figure was -5.73%; with `O=C(c1cccs1)n1nc(NCc2ccccc2)nc1NCc1ccccc1`, -11.8%.

As to `CC(=NCc1ccco1)c1c(C(F)(F)F)[nH]n(-c2nc3ccccc3s2)c1=O`, the inhibition is 0.0675%. With `Cc1ccc(C)c(NC(=O)COC(=O)c2nn(C)c(=O)c3ccccc23)c1` the figure was -7.85%; with `CN(CCO)c1ccc(/C=N/Nc2nncc3ccccc23)cc1`, 79.8% (active); with `COc1ccc(C(=O)OCC(=O)c2cc(C)n(CC3CCCO3)c2C)cc1[N+](=O)[O-]` (configuration not stated), -11.7%. With `COCC(C)n1c(C)cc(C(=O)CSc2cc(C)c3ccccc3n2)c1C` (configuration not stated) the figure was -11.2%; with `CN(C)c1ccc(CNC(=O)CN2C(=O)COc3ccc(S(=O)(=O)N4CCCC4)cc32)cc1`, -1.62%.

Take `COc1ccc(OC)c(Cc2cnc3nc(N)nc(N)c3c2C)c1`: the inhibition was 65.3% (active). On to `COc1cc(OC)cc(C(=O)N[C@H](C(=O)NNC(=O)c2ccc(Br)cc2)C(C)C)c1`, for which the inhibition is -12.3%. With `Cc1ccc(S(=O)(=O)N(C)CC(=O)N2CCc3ccccc32)cc1` the figure was -9.45%. With `CCOc1ccc2sc(NS(=O)(=O)c3ccc(N)cc3)nc2c1` the figure was -14.4%. With `Cc1ccc(N(C(=O)C(F)(F)F)C(C(=O)NC2CCCCC2)c2ccncc2)cc1C` (configuration not stated) the figure was -20.4%; with `CC(=NCc1ccc2c(c1)OCO2)C1=C(O)c2ccccc2C1=O`, 1.49%; with `Cc1nc2nc(COc3ccccc3)[nH]n2c(=O)c1Cc1ccccc1`, -6.88%.

As to `COCCNc1cc(-c2ccccc2)nc2cc(-c3cccc(F)c3)nn12`, the inhibition was 59.6% (active).

With `O=C(NCc1ccccc1CN1CCCC1)c1cccc(S(=O)(=O)Nc2ccc(F)cc2)c1`, the inhibition is -16.1%.

Turning to `CCOCCCNC(=O)C(=O)NCCCOCC`, the inhibition was -28.8%. With `O=C1/C(=C\c2ccc([N+](=O)[O-])cc2)CS(=O)(=O)C/C1=C/c1ccc([N+](=O)[O-])cc1` the figure was 71.1% (active); with `CCOC(=O)c1c(/N=C/c2cc(C)ccc2O)sc2c1CCC2`, -12.5%; with `C[N+](C)(C)CCOP(=O)([O-])OC[C@H](O)CO`, -9.94%.

Turning to `CCC(C)Cn1c(O)cc2nn(-c3nc4ccccc4s3)c(=O)c-2c1C` (configuration not stated), the inhibition is 92.2% (active). With `O=C(CSc1ncnc2sccc12)NC1CCS(=O)(=O)C1` (configuration not stated) the figure was -11.1%; with `CN1CCN(c2ccc([N+](=O)[O-])c(Sc3nc4ccccc4[nH]3)c2)CC1`, -6.9%.

For `CC1Cc2ccccc2N1C(=O)c1cc2sccc2n1Cc1ccccc1` (configuration not stated), the inhibition is 59.8% (active). As to `COc1ccc(N(C(=O)c2ccc(C)cc2)S(=O)(=O)c2cccs2)cc1`, the inhibition is -6.19%. With `Cc1cccc([C@H]2[C@@H]3C=CC[C@@H](C)[C@@H]3C(=O)N2Cc2ccccc2)c1` the figure was -11.5%.

With `CN=C1SC(C(=O)O)CC(=O)N1C` (configuration not stated), the inhibition was -12.6%. With `O=C(NNC(=O)c1ccccc1O)c1ccccc1O` the figure was 58.9% (active); with `CCOC(=O)N1CCC(N2Cc3cccc(C(=O)Nc4c(C)cccc4CC)c3C2=O)CC1`, -4.9%; with `COc1ccc(C(=O)N[C@H](C(=O)NCc2ccccc2)C(C)C)cc1`, -2.13%.
